{
  "source": "PubChem BioAssay (NCATS)",
  "note": "The other results are listed elsewhere or left out. Where a call stands in place of a potency, no number is given. Records with an inconclusive call do not appear. Active and inactive are the calls of the source. The call rests on the fitted dose curve. Potency means the concentration at half of the fitted maximal effect.",
  "data": [
    {"target": "Furin (Homo sapiens) (UniProt P09958)", "sequence (P09958 whole entry, looked up)": "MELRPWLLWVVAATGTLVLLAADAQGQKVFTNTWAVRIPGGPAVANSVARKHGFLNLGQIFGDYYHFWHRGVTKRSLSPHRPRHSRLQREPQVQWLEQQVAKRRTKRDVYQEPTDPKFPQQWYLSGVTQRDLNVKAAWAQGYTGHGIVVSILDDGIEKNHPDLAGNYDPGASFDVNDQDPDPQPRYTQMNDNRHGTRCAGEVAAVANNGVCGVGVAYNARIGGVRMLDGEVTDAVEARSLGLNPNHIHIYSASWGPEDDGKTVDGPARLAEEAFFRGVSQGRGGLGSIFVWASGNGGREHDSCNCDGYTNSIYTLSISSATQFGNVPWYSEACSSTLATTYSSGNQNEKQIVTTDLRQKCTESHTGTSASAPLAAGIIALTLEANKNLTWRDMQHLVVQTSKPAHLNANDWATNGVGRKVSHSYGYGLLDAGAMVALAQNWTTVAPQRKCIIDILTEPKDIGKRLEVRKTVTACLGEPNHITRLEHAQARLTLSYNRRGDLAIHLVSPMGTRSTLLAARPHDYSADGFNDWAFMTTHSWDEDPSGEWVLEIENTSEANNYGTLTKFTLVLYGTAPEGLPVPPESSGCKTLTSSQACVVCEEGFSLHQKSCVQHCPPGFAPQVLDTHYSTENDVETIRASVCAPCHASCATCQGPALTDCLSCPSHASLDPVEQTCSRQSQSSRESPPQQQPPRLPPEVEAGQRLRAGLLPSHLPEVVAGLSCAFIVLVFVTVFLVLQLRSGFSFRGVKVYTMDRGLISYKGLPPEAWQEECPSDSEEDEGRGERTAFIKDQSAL", "experiment": "Selectivity profile for inhibitors of NSP2Pro chikungunya virus (CHIKV): Human furin counterscreen (AID 1964102)", "conditions": "Recombinant human furin enzymatic counterscreen, fluorogenic substrate; series mostly up to 50.6 µM", "description": "PI: Natalia J. Martinez Ph.D.\nNational Center for Advancing Translational Sciences (NCATS),\nNational Institute of Health (NIH), Rockville, Maryland\nChikungunya virus (CHIKV) is a mosquito-borne RNA virus that has emerged as one of the most important global arboviral threats in the last decade. Although the first CHIKV vaccine has recently been FDA approved for use in healthy adults at increased risk, to date, there are no available antiviral drugs for CHIKV infection. CHIKV nsP2 protease plays a crucial role in the processing of the viral polypeptide precursor to release enzymes required for viral replication, thus making it a promising drug target for antiviral discovery. Here, we established a high-throughput pipeline to identify small molecule inhibitors of nsP2 proteolytic activity. The pipeline is composed of a suite of 1,536-well in vitro assays to support quantitative high-throughput (qHTS) screening campaigns. Specifically, we developed a fluorescence resonance energy transfer (FRET)-based assay using a fluorogenic peptide substrate encompassing an endogenous cleavage site and purified recombinant protease domain (nsP2pro). Using this assay, we interrogated ~37,000 small molecules, including those in drug repurposing libraries as well as chemically diverse and medicinal chemistry-friendly compounds. Hits were selected for follow-up validation against full-length nsP2 and an additional peptide. FRET-based 1,536-well assays for papain, hepatitis C virus NS3-4A, and human furin proteases were implemented to characterize compound selectivity. […] Novel compounds were identified to be potential nsP2 inhibitors and molecular docking analyses were performed to explain the binding mode of selected hits. In vitro antiviral activity was evaluated for a subset of compounds using a high-throughput CHIKV infection assay. To our knowledge, the pipeline presented here is unprecedented for CHIKV antiviral discovery research.\nPROTOCOL TABLE (as described by Inglese J, Shamu CE and Guy RK. 2007)\nSEQUENCE No. (e.g., 1, 2, 3, etc.); […] (e.g., Cells, Incubation, Reagent, etc.); VALUE; DESCRIPTION.\n1; Enzyme; 2 uL; 1,536-well solid-bottom, black plate (Greiner Bio One).\n2; Compounds; 20 nL; Echo 655 acoustic dispenser (Beckman Coulter).\n3; Incubation; 15 min; room temperature in the dark.\n4: Reagent; 2 uL; pERTKR-AMC.\n5; Detection; Fluorescence; time 0, Viewlux microplate reader (PerkinElmer) 355 nm excitation, 460 nm emission\n6; Incubation; 15 min; room temperature\n7; Detection; Fluorescence; time 15; ViewLux microplate reader (PerkinElmer), 355 nm excitation, 460 nm emission.\nNOTES (numbers refer to sequence numbers above).\n1. Two micro-liter of furin enzyme solution (40 nM final concentration) in assay buffer (20 mM Tris-HCl pH 8.0, 150 mM NaCl, with 0.01% Tween 20) were dispensed into a 1,536-well solid-bottom black plate (Greiner Bio One) using the Kalypsys Pintool Station.\n2. Twenty nano-liter of compounds, positive control Aprotinin (50 uM final concentration), or neutral control DMSO were transferred to the assay plates. Compounds in counterscreen assays were tested at 11 concentrations, 1:3 dilution points from 25 uM to 0.42 nM.\n3. The assay plates were incubated in the dark for 15 min.\n4. After incubation, 2 uL of 0.625 uM pERTKR-AMC substrate in assay buffer for the Furin assay was added using the Kalypsys Pintool Station.\n5-7. Plates were immediately read at time 0 then covered with stainless steel gasket lids and incubated for 15 min at room temperature in the dark. Fluorescence intensity in the assay plates were again read after incubation using the ViewLux imager equipped with AMC fluorescence optics. The change in fluorescence intensity over the 15-min reaction period was normalized against DMSO and inhibitor controls as described below.\nInglese J, Shamu CE and Guy RK, Reporting data from high throughput screening of small molecule libraries, Nature Chemical Biology, 2007, 3(8): 438-441. doi.org/10.1038/nchembio0807-438.", "values": [
      {"smiles": "C[C@@H]1C[C@@H](O)[C@@]23CO[C@]2(CO)C[C@@H](O)CC3[C@@]12CC(c1ccoc1)OC2=O", "note": "(stereo partly drawn)", "Potency": "inactive"},
      {"smiles": "C=Cc1c(C)c2cc3nc(cc4[nH]c(cc5nc(cc1[nH]2)C(C)=C5CCC(=O)O)c(CCC(=O)OC)c4C)[C@@]1(C)C3=CC=C(C(=O)OC)[C@H]1C(=O)OC", "Potency": "inactive"},
      {"smiles": "C[C@@H]1O[C@@H](O[C@@H]2[C@@H](O)[C@H](OCCc3ccc(O)c(O)c3)O[C@H](CO[C@@H]3O[C@H](CO)[C@@H](O)[C@H](O)[C@H]3O)[C@H]2OC(=O)/C=C/c2ccc(O)c(O)c2)[C@H](O)[C@H](O)[C@H]1O", "Potency": "inactive"},
      {"smiles": "CO[C@]1(NC(=O)CSC(F)F)C(=O)N2C(C(=O)O)=C(CSc3nnnn3CCO)CO[C@H]21", "Potency": "inactive"},
      {"smiles": "CCOc1ccc(NC(=O)c2c(NC(=O)Cc3ccccc3)sc3c2CCCCC3)cc1", "Potency": "inactive"},
      {"smiles": "CC1=C(/C=C/C(C)=C/C=C/C(C)=C/C=C/C=C(C)/C=C/C=C(C)/C=C/C2=C(C)CCCC2(C)C)C(C)(C)CCC1", "Potency": "inactive"},
      {"smiles": "CCOc1ccc(NC(=O)c2c(NC(=O)Cc3ccccc3)sc3c2CCC(C)C3)cc1", "note": "(stereo not drawn)", "Potency": "inactive"},
      {"smiles": "Oc1ccc(OC2CCCCO2)cc1", "note": "(stereo not drawn)", "Potency": "inactive"},
      {"smiles": "CCOc1ccc(N(Cc2ccccc2)C(=O)c2nc(S(C)(=O)=O)ncc2Cl)cc1", "Potency": "inactive"},
      {"smiles": "COC([CH2][Hg])CNC(=O)c1ccccc1OCC(=O)O", "note": "(stereo not drawn)", "Potency": "2.06 µM (active)"},
      {"smiles": "CCC(C)C(=O)OC1C(C)C2(O)C(C=C(CO)CC3(O)C(=O)C(C)=CC32)C2C(C)(C)C12OC(=O)C(C)C", "note": "(stereo not drawn)", "Potency": "inactive"},
      {"smiles": "C[C@@H]1[C@H](O)[C@@H]2OC(=O)C3=C2[C@H](CCC3)[C@@]12C[C@@H](c1ccoc1)OC2=O", "Potency": "inactive"},
      {"smiles": "N#CSc1cc(SC#N)c(N)nc1N", "Potency": "inactive"},
      {"smiles": "CC(=O)N[C@@H](C(=O)O[C@H]1CCC(C)(C)[C@@H]2CCC3=C(COC3=O)[C@@]12C)C(C)C", "Potency": "inactive"},
      {"smiles": "Cc1c(S(=O)(=O)O)oc2c1C(=O)C(=O)c1c-2ccc2c1CCCC2(C)C", "Potency": "inactive"},
      {"smiles": "O=C(O)c1cccc(-n2[nH]c(-c3ccccc3)cc2=O)c1", "Potency": "inactive"},
      {"smiles": "C=CC(=O)c1ccc2ccccc2c1", "Potency": "inactive"},
      {"smiles": "CCc1ccccc1NC(=O)c1cnn(-c2ccc(F)cc2)c1C1CCNCC1", "Potency": "inactive"}
    ]}
  ]
}
